LmPK inh – blocks Leishmania mexicana pyruvate kinase activity; Q27686; 290,000 tested, 0.37% active; Potency, µM (titrated, usually from 57.5 µM), inactives show top-dose activity change, negative = inhibition, actives largely listed as inhibitors; purified LmPK, Kinase-Glo ATP luminescence, 1 h; further: potency means the concentration at half of the fitted maximal effect; on the % scale 0 is the no-effect control and ±100 the full control effect
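qHTS format; LmPK 0.1 nM; substrates PEP 0.5 mM and ADP 0.1 mM. One-hour room-temperature incubation, then coupled luciferase luminescence; 0.5 nM enzyme wells mark activation.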
NS1 inh – inhibitors of influenza NS1 protein function; Potency, µM (titrated, usually from 46.1 µM), for inactives: top-dose activity, positive = more growth; 270,000 tested, 0.4% active; AID 2326; calls by dose curve; further: potency means the concentration at half of the fitted maximal effect; actives are rising curves; nearly all actives have a fitted effect of over 50% in size
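Read-out: OD600 growth recovery of NS1-expressing budding yeast. Cells grown overnight at 30C in -URA glucose medium, washed, resuspended and diluted 1:100 in 2% galactose assay medium, pH 6.0. Same strain lacking NS1 served as positive control.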
Shiga toxin inh – inhibitors of Shiga toxin in Vero cells | Vero cells, Shiga toxin protein synthesis inhibition reporter | inhibition, % at 38.7 µM | 290,000 tested, 9.2% active | AID 2315; in the data active means inhibition mostly above about 28%, no sharp cut-off; inactive means mostly below about 43%; further: 0% is about no effect
Giardia FBPA inh – inhibitors of Giardia lamblia fructose-1,6-bisphosphate aldolase; A8B2U2; purified Giardia FBPA; Potency, µM (highest dose often 59.6 µM), inactives show at the top dose activity, negative = inhibition, hits mostly inhibitors; 290,000 tested, 0.71% active; AID 2451; further: potency means the concentration at half of the fitted maximal effect; on the % scale 0 is the no-effect control and ±100 the full control effect; nearly all actives have a fitted effect of over 55% in size
Target sequence (A8B2U2 whole entry, looked up): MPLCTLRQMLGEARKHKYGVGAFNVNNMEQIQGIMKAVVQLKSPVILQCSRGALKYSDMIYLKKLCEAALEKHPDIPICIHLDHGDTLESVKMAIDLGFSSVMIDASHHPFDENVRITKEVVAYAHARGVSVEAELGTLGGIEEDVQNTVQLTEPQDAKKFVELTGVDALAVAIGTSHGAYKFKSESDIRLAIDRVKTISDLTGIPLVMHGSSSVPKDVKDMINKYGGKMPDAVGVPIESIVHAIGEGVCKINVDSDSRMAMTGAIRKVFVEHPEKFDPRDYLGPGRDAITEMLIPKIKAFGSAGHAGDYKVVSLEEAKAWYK
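Giardia FBPA (40 nM reagent) was preincubated 10 min at RT with compound (up to 57.5 uM final), then substrate plus GAPDH/TPI/NAD/arsenate coupling system with diaphorase/resazurin was added; resorufin fluorescence (525/598 nm) was read after 20 min.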
CHX counter – counter-screen hit for Shiga toxin inhibitors, cycloheximide; 300,000 tested, 12% active; AID 2314; max response, %; cell reporter, cycloheximide protein synthesis inhibition counterscreen; in the data active means max response mostly above about 13%, no sharp cut-off; inactive means mostly below about 14%; further: read at 38.3 µM for the half of the compounds with a filed dose; 0% is about no effect
The depositor's hits bear a star; ? = inconclusive; . = no result given; + = active, no number; [ ] = another dose, or the depositor's remark. Sampled rows, rich in hits. Any-hit rate of the full collection: about 14%. Unless noted, the call rests on the fitted dose curve; in most records, active means well fitted curve in the direction sought with a large enough effect; inconclusive means small, poorly fitted or top-dose-only effect, or another doubt; inactive means no such curve, though single readings can be large; an effect the other way counts as inactive or inconclusive.

SMILES	LmPK inh	NS1 inh	Shiga toxin inh	Giardia FBPA inh	CHX counter
Nc1ccc(-c2cc(-c3ccc(N)cc3)nc(-c3ccccc3)n2)cc1	1%	20%	-4	1%	5
O=C(N/N=C/c1cc2c(cc1Br)OCO2)c1cccnc1	3%	.	31	1%	14
Cc1ccc(OCC(=O)N2CCCCCCC2)cc1C	-2%	25%	29*	-6%	21*
NCC(=O)N[C@H](CO)C(=O)O	.	8%	.	.	.
Cc1cc2oc(=O)cc(CN3CCCCC3C)c2cc1C(C)C (stereo not given)	0%	-8%	-5	-14%	-2
Cc1cc(C(=O)COC(=O)c2ccc[nH]c2=O)c(C)n1-c1ccc(F)cc1	-2%	-16%	76*	3%	39*
Cc1ccc(Cn2cccc(NC(=O)NCc3ccccc3)c2=O)cc1	6%	19%	9	-3%	-1
Cc1cc(NC(=O)CN2CC(C)OC(C)C2)n(-c2nc3ccccc3s2)n1 (stereo not given)	0%	-10%	-8	7%	-7
COc1ccc(CCN2CCC[C@H](CN3CCc4cc(OC)c(OC)cc4CC3=O)C2)cc1OC	.	.	-7	-8%	-4
O=C(O)c1cc(Nc2cc(Cl)c3nonc3c2[N+](=O)[O-])ccc1O	2%	4%	-3	19%	3
O=C(Nc1ccccc1)c1ccc(-n2cnnn2)cc1	-10%	2%	23*	.	15*
O=C(Nc1cccnc1)OC1CCCCC1	-2%	.	36	4%	19*
C=N[C@H](C(=O)N[C@@H]1C(=O)N2[C@@H]1SC(C)(C)[C@@H]2C(=O)O)c1ccccc1	.	.	.	-9%[21.7 µM]	.
Nc1nc2c(F)cccc2s1	0%	0%	-12	1%	10
Cc1cc(N2CCCCC2)nc2ccccc12	2%	5%	19	1%	11*
C#CCOc1ccc(C2C(C#N)=C(N)Oc3cc(O)ccc32)cc1 (stereo not given)	7%	10%	.	6%	2
CCOC(=O)c1ccc(N2C(=O)CC(SCC(=O)Nc3ccc(S(N)(=O)=O)cc3)C2=O)cc1 (stereo not given)	1%	-7%	14	-2%	8
Cc1cc(NC(=O)c2ccc3c(c2)OCO3)no1	-21%	3%	106*	1%	29*
Cc1c(CCC(=O)N2CCC[C@H]2C(=O)O)c(=O)oc2c(C)c3oc4c(c3cc12)CCCC4	1%	29%	5	-5%	8.5*
CN(C)CCCN(C(=O)c1ccc2c(c1)OCCO2)c1nc2cc3c(cc2s1)OCO3	-1%	-9%	19	.	2
O=C(Nc1ccc(Br)cc1)C1OCCc2ccccc21 (stereo not given)	5%	-69%	51*	-9%	18*
COc1ccccc1NC(=O)Nc1ccc(C(=O)N2CCCCC2)cc1	?	-2%	80*	0%	27*
O=C(Nc1ccc(Br)cc1)Nc1cnccn1	-6%	-36%	53*	-3%	22*
COCCN(Cc1nc(C(c2ccccc2)c2ccccc2)no1)C(C)C	-5%	-24%	-5	0%	-2
COc1ccc(/C=C/C(=O)N(C(C)C)C(C)C)cc1Br	-4%	-12%	51*	-4%	24*
SMILES	LmPK inh	NS1 inh	Shiga toxin inh	Giardia FBPA inh	CHX counter
COc1ccc(Nc2nc(N)nc(CN3CCC(C)CC3)n2)cc1	-9%	.	18	2%	4
O=C(Nc1ccncc1)c1sc2ccccc2c1Cl	-7%	.	72*	-5%	26*
COCC(=O)N1CCC(Oc2ccc(C(=O)NC3Cc4ccccc4C3)cc2)CC1	-2%	-14%	55*	.	27*
CC(=O)N(C)c1ccc(N=NC2C(=O)N(C(N)=S)N=C2C)cc1 (stereo not given)	-6%	-12%	38	?	16
COc1cc(C2c3[nH]c4ccccc4c3CC3C(=O)N4C(Cc5c([nH]c6ccccc56)C4c4cc(OC)c(OC)c(OC)c4)C(=O)N32)cc(OC)c1OC (stereo not given)	.	.	.	-2%[12.9 µM]	.
Cc1cccc(NS(=O)(=O)c2csc(C(N)=O)c2)c1C	-1%	-1%	-9	4%	-2
O=C(O)c1ccccc1NC(=S)NC(=O)c1sc2ccccc2c1Cl	-2%	.	38	-8%	18
O=C1[C@@H]2[C@H]3[C@H](O)[C@H](O)C/C(=N/OCc4ccccc4)[C@H]3CC[C@H]2C(=O)N1c1ccc(F)cc1F	.	.	.	1%[12.9 µM]	.
NCCc1ccc(S(=O)(=O)O)cc1[N+](=O)[O-]	.	-3%	.	.	.
NS(=O)(=O)c1cccc(NC(=O)Nc2ccccc2)c1	-1%	-8%	26	-2%	11*
O=C(Nc1ccc(NC(=O)C2CC2)nc1)c1cccc(F)c1	-1%	-4%	59*	1%	47*
CC(C)(C)c1nnc(NC(=O)c2cccs2)s1	?	-10%	75*	-10%	71*
CC(C)N1C(=O)S/C(=C\c2ccc(-c3ccc(Cl)c(C(=O)O)c3)o2)C1=O	-4%	17%	153*	-5%	76*
COc1cccc(CNc2ccc(C)c(Cl)c2)c1	1%	-7%	64*	-1%	39*
CN(C)C1(CNC(=O)Nc2ccc(Cl)c(Cl)c2)CCCCC1	-1%	2%	-9	-5%	-7
COCc1ccc(C(=O)N2CCCC(CNC(=O)c3ccc(F)cc3)C2)o1 (stereo not given)	-8%	6%	-3	.	21
CN1CCN(CCCC(=O)c2ccc(C3CCCC3)cc2)CC1	-3%	7%	54*	-15%	29*
CCOC(=O)NC(c1ccc(C(C)C)cc1)C(Cl)(Cl)Cl (stereo not given)	4%	-25%	1	-6%	-4
CCCCc1nc2cc(C(=O)N3CCCCC3C(=O)OC)ccc2o1 (stereo not given)	-3%	-7%	57*	-4%	39*
CSc1ccc(/C=N/NC(=O)c2ccccc2Cl)cc1	-7%	-8%	91*	-1%	32*
Cc1cc(=O)n2[nH]c(N)c(N=Nc3ccccc3F)c2n1	-5%	-4%	-3	-19%	0
COC(=O)c1cc(NC(=O)c2cc3ccccc3o2)cc(C(=O)OC)c1	7%	-5%	-3	-3%	-3
COc1ccc2c(c1)CCc1c(C(=O)NCc3cccnc3)noc1-2	3%	-2%	23	?	12*
O=C(O)CSc1ccc([N+](=O)[O-])cc1[N+](=O)[O-]	.	-9%	.	.	.
O=C(c1c[nH]c2ccccc12)C(Cl)c1ccccc1 (stereo not given)	1%	-56%	22	-4%	7
SMILES	LmPK inh	NS1 inh	Shiga toxin inh	Giardia FBPA inh	CHX counter
O=C(CSCc1ccccc1)Nc1cccc(F)c1	1%	-3%	77*	-4%	38*
c1ccc(SCc2nc(-c3ccncc3)no2)cc1	-3%	-6%[9.22 µM]	84*	3%	44*
Cc1ccc(N2C(=O)C3C4C=CC(CNC(=S)Nc5ccc(F)cc5)(O4)C3C2=O)cc1 (stereo not given)	-2%	-55%	-44	-10%	7
CCOc1ccc(OCCn2nnc3ccccc3c2=O)cc1	-4%	.	59*	2%	37*
Cc1ccc(C2=NN(S(=O)(=O)c3ccccc3)C(c3ccccc3O)C2)cc1 (stereo not given)	-3%	.	69*	-11%	20*
Cc1ccccc1Nc1nc(N)nc(COC(=O)c2cccn2C)n1	9%	-4%	69*	1%	36*
C/C(N)=C(/C#N)C(=O)COC(=O)c1ccccc1O	-1%	7%	+	6%	24*
CCN(CC)C(=O)c1ccc(CS(=O)(=O)Cc2ccccc2)cc1	-3%	28%	-5	14%	1

Assay outcomes as filed in PubChem.
